Source: PubChem (National Center for Advancing Translational Sciences (NCATS))
PKM2 inhibitor: PKM2 (human) enzyme inhibition | P14618 | purified PKM2, ATP generation, Kinase-Glo luminescence | Potency, µM (highest dose often 57.5 µM), for inactives: at the highest dose activity change, negative = inhibition, actives largely listed as inhibitors | actives 0.058% (n = 260,000) | AID 1634; note: potency is the fitted concentration of half-maximal effect; nearly all actives have a fitted effect of over 60% in size
Target sequence (P14618 whole entry, looked up): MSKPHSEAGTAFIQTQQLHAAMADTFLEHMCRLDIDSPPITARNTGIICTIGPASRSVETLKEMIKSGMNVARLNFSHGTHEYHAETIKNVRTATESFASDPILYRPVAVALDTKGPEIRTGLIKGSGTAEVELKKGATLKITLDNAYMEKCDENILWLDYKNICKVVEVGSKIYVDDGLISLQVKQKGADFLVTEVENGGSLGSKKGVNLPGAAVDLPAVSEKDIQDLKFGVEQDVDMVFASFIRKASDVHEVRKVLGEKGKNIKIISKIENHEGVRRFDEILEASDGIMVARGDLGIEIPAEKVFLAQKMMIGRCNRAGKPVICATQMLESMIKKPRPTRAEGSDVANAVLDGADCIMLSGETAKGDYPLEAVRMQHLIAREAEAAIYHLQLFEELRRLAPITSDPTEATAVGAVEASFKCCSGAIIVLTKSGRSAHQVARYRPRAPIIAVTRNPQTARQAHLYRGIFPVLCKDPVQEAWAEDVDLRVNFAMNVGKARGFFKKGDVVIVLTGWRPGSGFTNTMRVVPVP
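Enzyme run at intermediate activity with final 0.1 mM ADP, 0.5 mM PEP (50 mM imidazole pH7.2, 50 mM KCl, 7 mM MgCl2), incubated 1 h at r.t. ATP formed read by Kinase-Glo luminescence, normalized to no-enzyme (full inhibition) and uninhibited wells.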
PKM2 inh CRC: dose-dependently blocks human pyruvate kinase M2 activity | Potency, µM (titrated, usually from 57.5 µM), inactives show top-dose activity change, negative = inhibition, most hits filed as inhibitors | purified hPK-M2, Kinase-Glo ATP luminescence, 1 h | shares compounds with PKM2 inhibitor | actives 50% (n = 55)
FLuc counter: counter-screen for pyruvate kinase M2 inhibitors: firefly luciferase inhibition; Kinase-Glo firefly luciferase, luminescence, 8 min; shares compounds with PKM2 inhibitor; Potency, µM (highest dose often 57.5 µM), for inactives: at the top dose activity, negative = inhibition, actives largely listed as inhibitors; actives 30% (n = 55)
PKM2 LDH couple: PKM2 (human) inhibition, NADH coupled readout. shares compounds with PKM2 inhibitor. purified hPK-M2, LDH-coupled NADH fluorescence kinetic. Potency, µM (highest dose often 57.5 µM), inactives show top-dose activity change, negative = inhibition, hits mostly inhibitors. 55 tested, under 10 active. AID 2267
Active calls of the source: *. The sample as a whole holds a higher share of hits than the screen did. Calls come from the whole dose curve; as a rule, active = well fitted curve in the direction sought with a large enough effect; inconclusive = small, poorly fitted or top-dose-only effect, or another doubt; inactive = no such curve, though single readings can be large; an effect the other way counts as inactive or inconclusive.

Results for COc1ccc(Nc2c(-c3ccc(C)o3)nc3ccccn23)cc1 ?
PKM2 inh CRC: 11.3%; FLuc counter: 5.0%; PKM2 LDH couple: 10.4%

Results for Cc1ccc(Nc2c(-c3ccsc3)nc3cccc(C)n23)cc1 ?
PKM2 inh CRC: 4.2%; FLuc counter: -3.9%; PKM2 LDH couple: inconclusive

How did COc1ccc(NC(=O)c2cc(-c3ccc(C)o3)nc3ccccc23)cc1OC do in these assays?
PKM2 inhibitor: 38.5%

What do the screens show for `COc1ccc(S(=O)(=O)c2ccc(OC)cc2)cc1`?
PKM2 inhibitor: 45.2%

What do the screens show for `COc1ccc(S(=O)(=O)Nc2nc3c(s2)CCCC3)cc1`?
PKM2 inhibitor: 90.5%

What do the screens show for `Cc1ccc(S(=O)(=O)N2CCN(C(=O)CCN3C(=O)c4ccccc4C3=O)CC2)cc1C`?
PKM2 inhibitor: 64.2%

Results for CCOc1cc(/C=N/Nc2nc(-c3cccs3)c(NC(C)=O)s2)ccc1O ?
PKM2 inhibitor: 52.8%

How did Cc1ccc(Nc2c(-c3ccsc3)nc3c(C)cccn23)cc1 do in these assays?
PKM2 inh CRC: 7.7%; FLuc counter: -0.8%; PKM2 LDH couple: inconclusive

What do the screens show for `CNc1nc(-c2ccccc2)[n+](-c2ccc(C)cc2)s1`?
PKM2 inhibitor: 10µM*

Results for O=C(/C=C\c1ccco1)c1ccc(NC(=O)c2ccco2)cc1 ?
PKM2 inhibitor: 49.6%

What do the screens show for `CN(Cc1ccon1)Cc1cn(C)nc1-c1cccc(Cl)c1`?
PKM2 inhibitor: 10µM*; PKM2 inh CRC: 5.9%; FLuc counter: -0.6%; PKM2 LDH couple: -9.2%

How did COc1ccc(S(=O)(=O)N(CC(=O)NC2CC2)c2ccc(C)cc2)cc1 do in these assays?
PKM2 inhibitor: 76.1%

Results for Cc1ccc2nc(-c3ccc(C)o3)c(Nc3ccc(F)cc3)n2c1 ?
PKM2 inh CRC: 7.3%; FLuc counter: -0.3%; PKM2 LDH couple: inconclusive

How did Cc1cc(N2CCCC2=O)cc(C)c1S(=O)(=O)Nc1c(C)nn(C)c1C do in these assays?
PKM2 inhibitor: 40.9%

Results for COc1ccc(C(=O)OCC(=O)NCc2ccccc2)c(OC)c1OC ?
PKM2 inhibitor: 37.5%

How did CCOc1ccc(S(=O)(=O)N2CCN(C(=S)NCc3ccco3)CC2)cc1 do in these assays?
PKM2 inhibitor: 65.3%

How did O=C1CN(S(=O)(=O)c2ccccc2)CCN1S(=O)(=O)c1ccccc1 do in these assays?
PKM2 inhibitor: 65.5%

How did Cc1ccc2nc(-c3ccc(C)o3)c(Nc3ccc4c(c3)OCO4)n2c1 do in these assays?
PKM2 inh CRC: 11.8%; FLuc counter: 1.7%; PKM2 LDH couple: -5.8%

What do the screens show for `Cc1ccc(-c2nc3cnccn3c2Nc2ccc3c(c2)OCO3)o1`?
PKM2 inhibitor: 66.5%

How did COCCCn1c(SCC(=O)Nc2ccc(NC(=O)c3ccco3)c(OC)c2)nc2ccccc2c1=O do in these assays?
PKM2 inhibitor: -0.7%

How did C[c-]1[c-](C)[c-](C)[c-](C)[c-]1C.[Fe].c1cc2nccc(N3CCCC3)[c-]2c1 (stereo not drawn) do in these assays?
PKM2 inhibitor: 31.9%

How did Cc1ccc2nc(-c3ccncc3)c(Nc3ccccc3)n2c1 do in these assays?
PKM2 inh CRC: 15.9%; FLuc counter: -2.2%; PKM2 LDH couple: -0.7%

Results for COc1ccc2c(c1)NC(c1ccc(N(C)C)cc1)c1cccn1-2 (stereo not drawn) ?
PKM2 inhibitor: 35.3%

What do the screens show for `O=C(Nc1cccc(O)c1)c1cccc(S(=O)(=O)Nc2cccc(O)c2)c1`?
PKM2 inhibitor: 41.9%

Results for Cc1ccc2nc(-c3ccc(C)o3)c(NC3CCCC3)n2c1 ?
PKM2 inh CRC: 10.9%; FLuc counter: 0.8%; PKM2 LDH couple: inconclusive

Results for COc1ccc(CC(=O)N/N=C/c2ccc(-c3cccc(C(=O)O)c3)o2)cc1OC ?
PKM2 inhibitor: 35.0%

How did N#Cc1nccnc1S(=O)(=O)c1cccs1 do in these assays?
PKM2 inhibitor: 53.0%

Results for CCCN1CCN(S(=O)(=O)c2ccc3c(c2)OCCO3)CC1 ?
PKM2 inhibitor: 49.4%

Results for O=C(COC(=O)c1cccs1)c1ccc2c(c1)OCCO2 ?
PKM2 inhibitor: 28.2µM*

Results for Cc1ccccc1Nc1c(-c2ccc(Cl)s2)nc2ccccn12 ?
PKM2 inh CRC: 4.9%; FLuc counter: 0.2%; PKM2 LDH couple: inconclusive

How did O=C(Cn1cc(C(F)(F)F)ccc1=O)N1CCN(S(=O)(=O)c2ccccc2)CC1 do in these assays?
PKM2 inhibitor: -0.5%

Results for O=C(O)c1cc(NC(=O)c2cccc(C(=O)Nc3cc(C(=O)O)cc(C(=O)O)c3)c2)cc(C(=O)O)c1 ?
PKM2 inhibitor: 12.6µM*

What do the screens show for `COC(=O)c1ccc(NC(=O)c2cc[n+](Cc3ccccc3)cc2)cc1`?
PKM2 inhibitor: -1.7%

Results for Cc1ccc(Nc2c(-c3ccc(C)o3)nc3ccccn23)cc1 ?
PKM2 inh CRC: 10.2%; FLuc counter: -0.2%; PKM2 LDH couple: 4.61µM*

How did Cc1ccc(C(=O)N/C(=C\c2cn(S(=O)(=O)N(C)C)c3ccccc23)C(=O)NCCN2CCOCC2)cc1 do in these assays?
PKM2 inhibitor: 56.3%

How did COc1ccc(S(=O)(=O)N2CCC(Nc3ccccc3Cl)CC2)cc1 do in these assays?
PKM2 inhibitor: 36.9%

Results for O=S(=O)(Nc1nc2ccc(Cl)cc2s1)c1cccs1 ?
PKM2 inhibitor: 68.4%

What do the screens show for `O=C(COC(=O)c1ccc(NS(=O)(=O)c2ccc3c(c2)OCCO3)cc1)NC1CC1`?
PKM2 inhibitor: 43.2%

What do the screens show for `Clc1cc2c(c(CSc3nc4ccccc4n4cccc34)c1)OCOC2`?
PKM2 inhibitor: 30.1%

What do the screens show for `Cc1cccc2sc(NS(=O)(=O)c3ccccc3)nc12`?
PKM2 inhibitor: 32.6%

How did O=C(/C=C/c1ccc(O)c(O)c1)O[C@H](Cc1ccc(O)c(O)c1)C(=O)O do in these assays?
PKM2 inhibitor: 37.3%

What do the screens show for `FC(F)(F)c1cnc(N2CCCN(C(=S)Nc3ccccc3)CC2)c(Cl)c1`?
PKM2 inhibitor: 44.8%

How did Nn1cnc2scc(-c3ccco3)c2c1=O do in these assays?
PKM2 inhibitor: 39.3%

How did COc1ccc(C2=CC(=O)C=CC2=O)cc1 do in these assays?
PKM2 inhibitor: 17.8µM*

What do the screens show for `COc1cccc(CNC(=O)CCC2CCCN(C(=O)c3cc(C4CC4)[nH]n3)C2)c1` (stereo not drawn)?
PKM2 inhibitor: 139.1%

Results for Cc1ccc(CCNS(=O)(=O)c2cc3c(cc2C)NC(=O)CO3)cc1 ?
PKM2 inhibitor: 62.1%

What do the screens show for `CNCc1ccccc1Sc1ccc(O)c(O)c1`?
PKM2 inhibitor: 24.0%

What do the screens show for `NS(=O)(=O)c1ccc(NC(=O)CSc2nc3ccccc3[nH]2)cc1`?
PKM2 inhibitor: 41.0%

How did Cc1cc(C)n2ncc(S(=O)(=O)c3ccccc3)c2n1 do in these assays?
PKM2 inhibitor: 59.0%

Results for COc1ccc(C(=O)/C=C/C(=O)N(CC(=O)NC2CCCCC2)Cc2ccc(F)cc2)c(O)c1 ?
PKM2 inhibitor: 73.8%

Results for Cc1ccn2c(NC3CCCCC3)c(-c3ccc(C)o3)nc2c1 ?
PKM2 inh CRC: 16.2%; FLuc counter: 5.0%; PKM2 LDH couple: -9.4%

Results for CC(=O)c1c(C)oc2ccc(N(C(C)=O)S(=O)(=O)c3cccc4cccnc34)cc12 ?
PKM2 inhibitor: 75.8%
